According to PubChem BioAssay:
For part of these data: Results with a measured potency or affinity are listed apart. Activity calls are given as the source filed them.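 Rule for the calls, unless noted: active = membrane potential signal rise above negative control mean plus 3 SD in both duplicates, also active in the earlier TRPC4 screen; inactive = the rest.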

Experiments:
[1] = tested on: TRPC4 beta (transient receptor potential cation channel C4), mouse; assay: activators of mouse TRPC4 channel, confirmation, cell-based, Fluo4 calcium, HEK293 TRPC4beta/mu-opioid, duplicates, 10 µM (AID 2426;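 active = fluorescence ratio normalized to control raised more than 50% in primary screen plus both repeat runs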); details: Fluo4 calcium fluorescence, at 10 µM; active compounds read high
[2] = tested on: transient receptor potential cation channel C4 beta (TRPC4), mouse; assay: activators of mouse TRPC4 channel, confirmation, cell-based, second round, Fluo4, HEK293 TRPC4beta/mu-opioid, 1 µM (AID 2461;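 active = primary screen active and over 50% activation in each of two duplicate runs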); details: Fluo4 calcium fluorescence, at 1 µM; active compounds read high
[3] = tested on: TRPC4 (transient receptor potential cation channel C4 beta), mouse; assay: positive allosteric modulators of mouse TRPC4, confirmation, cell-based, second round, Fluo-4, HEK293 TRPC4beta/mu-opioid, 1 µM (AID 2554;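 active = primary screen hit whose fluorescence ratio, in both repeats, exceeds the weak agonist control mean by 3 SD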); details: DAMGO EC20, Fluo-4 calcium flux, at 1 µM; active compounds read high
[4] = tested on: TRPC4 beta (transient receptor potential cation channel C4), mouse; assay: positive allosteric modulators of mouse TRPC4, confirmation, cell-based, Fluo-4, HEK293 TRPC4beta/mu-opioid (AID 2555;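 active = primary screen hit whose calcium fluorescence ratio, in both repeats, exceeds the weak agonist control mean by 3 SD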); details: DAMGO EC20, Fluo-4 calcium flux, at 10 µM; active compounds read high
[5] = target: Short transient receptor potential channel 4 (Mus musculus) (UniProt Q9QUQ5); assay: inhibitors of mouse TRPC4 channel, confirmation, cell-based, Fluo4, HEK293 TRPC4beta/mu-opioid (AID 2636;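 active = calcium signal cut by more than 3 SD below the full-agonist control yet still positive, in both repeats and the earlier primary screen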); details: DAMGO, Fluo4 calcium flux, at 10 µM; active compounds read high
Short transient receptor potential channel 4 (Mus musculus), sequence (Q9QUQ5 whole entry, looked up): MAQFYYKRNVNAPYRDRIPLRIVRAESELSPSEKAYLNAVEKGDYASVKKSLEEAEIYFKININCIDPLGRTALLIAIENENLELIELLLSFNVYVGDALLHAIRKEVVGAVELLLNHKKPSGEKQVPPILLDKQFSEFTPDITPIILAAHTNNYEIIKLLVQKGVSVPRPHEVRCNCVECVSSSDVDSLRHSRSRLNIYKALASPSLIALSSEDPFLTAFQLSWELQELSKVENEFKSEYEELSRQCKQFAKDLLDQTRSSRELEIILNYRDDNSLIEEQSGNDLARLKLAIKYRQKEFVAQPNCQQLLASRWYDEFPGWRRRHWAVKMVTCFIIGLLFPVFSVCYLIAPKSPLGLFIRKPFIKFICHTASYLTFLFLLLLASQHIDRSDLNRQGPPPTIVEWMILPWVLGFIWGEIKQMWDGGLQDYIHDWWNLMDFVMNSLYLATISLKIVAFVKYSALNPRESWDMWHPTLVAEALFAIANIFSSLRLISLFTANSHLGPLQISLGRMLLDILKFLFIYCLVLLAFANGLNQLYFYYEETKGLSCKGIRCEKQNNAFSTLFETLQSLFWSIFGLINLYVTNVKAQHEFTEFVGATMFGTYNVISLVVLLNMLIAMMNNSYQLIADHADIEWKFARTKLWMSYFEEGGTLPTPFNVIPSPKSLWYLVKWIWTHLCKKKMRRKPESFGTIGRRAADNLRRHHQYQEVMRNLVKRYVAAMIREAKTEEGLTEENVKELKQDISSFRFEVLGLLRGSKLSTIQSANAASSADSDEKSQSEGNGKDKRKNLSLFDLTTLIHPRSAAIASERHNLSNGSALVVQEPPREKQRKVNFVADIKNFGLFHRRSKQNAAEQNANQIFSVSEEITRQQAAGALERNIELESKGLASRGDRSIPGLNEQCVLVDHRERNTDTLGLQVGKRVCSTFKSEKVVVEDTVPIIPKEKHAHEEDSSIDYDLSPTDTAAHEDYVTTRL

[6] = target: Short transient receptor potential channel 4 (Mus musculus) (UniProt Q9QUQ5); assay: inhibitors of mouse TRPC4 channel, confirmation, cell-based, second round, Fluo4, HEK293 TRPC4beta/mu-opioid, 1 µM (AID 2637;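 active = calcium signal ratio cut to more than 3 SD under the fully stimulated control mean yet still positive, in both repeats and the primary screen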); details: Fluo4 calcium flux, DAMGO, at 1 µM; active compounds read high
[7] = target: Short transient receptor potential channel 4 (Mus musculus) (UniProt Q9QUQ5); assay: mouse TRPC4 channel activators, dose response, cell-based, HEK293 TRPC4/mu-opioid, Fluo-4 calcium (AID 434937;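 active = primary screen activator hit with a dose response curve and TRPC4 channel activation at any tested dose; inactive = no activation, no dose response, or not a primary hit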)
[8] = target: Short transient receptor potential channel 4 (Mus musculus) (UniProt Q9QUQ5); assay: TRPC4 positive allosteric modulators, dose response, cell-based, HEK293 TRPC4/mu-opioid, Fluo-4 calcium, EC20 DAMGO (AID 434941;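 active = earlier screen potentiator hit that boosts the TRPC4 ion channel at some dose, with a dose response; inactive = no potentiation, no dose response, or not a prior hit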;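 note: calcium entry triggered by an EC20 dose of DAMGO at the co-expressed mu-opioid receptor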)
[9] = target: Short transient receptor potential channel 4 (Mus musculus) (UniProt Q9QUQ5); assay: mouse TRPC4 channel inhibitors, dose response, cell-based, HEK293 TRPC4/mu-opioid, Fluo-4 calcium (AID 434942;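 active = primary screen inhibitor hit that blocks the TRPC4 channel at some tested dose, yielding a dose curve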)
[10] = target: Short transient receptor potential channel 6 (Mus musculus) (UniProt Q61143); assay: inhibition of mouse TRPC6 channel, confirmation, selectivity assay for TRPC4 inhibitor project, cell-based, HEK293, membrane potential dye, duplicate (AID 434948;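 active = active in primary screen and both duplicates, each dropping signal beyond three positive-control SD with fluorescence still positive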); details: HEK293 TRPC6, membrane potential dye fluorescence, at 10 µM, stimulated with maximal-effect acetylcholine; active compounds read high
Short transient receptor potential channel 6 (Mus musculus), sequence (Q61143 whole entry, looked up): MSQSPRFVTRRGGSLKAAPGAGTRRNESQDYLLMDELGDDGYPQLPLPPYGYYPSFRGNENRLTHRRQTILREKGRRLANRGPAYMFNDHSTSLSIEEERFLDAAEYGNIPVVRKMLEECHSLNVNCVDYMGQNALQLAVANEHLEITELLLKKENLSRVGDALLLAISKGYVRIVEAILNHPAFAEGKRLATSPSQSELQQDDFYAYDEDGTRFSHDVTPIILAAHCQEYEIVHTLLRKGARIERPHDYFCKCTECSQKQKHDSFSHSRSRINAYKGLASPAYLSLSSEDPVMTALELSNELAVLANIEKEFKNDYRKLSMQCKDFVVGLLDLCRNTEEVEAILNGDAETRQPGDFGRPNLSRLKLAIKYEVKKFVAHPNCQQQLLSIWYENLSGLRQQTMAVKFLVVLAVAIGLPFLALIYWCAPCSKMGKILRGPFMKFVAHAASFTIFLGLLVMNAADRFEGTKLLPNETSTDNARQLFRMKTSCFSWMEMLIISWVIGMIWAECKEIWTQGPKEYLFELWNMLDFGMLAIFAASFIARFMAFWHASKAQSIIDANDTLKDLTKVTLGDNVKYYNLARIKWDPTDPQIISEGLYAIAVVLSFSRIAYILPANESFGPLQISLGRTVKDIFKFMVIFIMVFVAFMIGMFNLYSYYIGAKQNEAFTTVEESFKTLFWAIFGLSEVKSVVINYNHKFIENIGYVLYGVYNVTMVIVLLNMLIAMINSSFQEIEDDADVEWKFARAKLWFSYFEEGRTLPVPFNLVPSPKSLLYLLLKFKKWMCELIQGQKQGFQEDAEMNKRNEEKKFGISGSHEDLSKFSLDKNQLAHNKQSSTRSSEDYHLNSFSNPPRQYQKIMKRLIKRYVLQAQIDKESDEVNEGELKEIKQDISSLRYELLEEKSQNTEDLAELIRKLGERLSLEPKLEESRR

[11] = target: Short transient receptor potential channel 6 (Mus musculus) (UniProt Q61143); assay: activation of mouse TRPC6 channel, confirmation, selectivity assay for TRPC4 activator project, cell-based, HEK293, membrane potential dye, duplicate (AID 434950); details: HEK293 TRPC6, membrane potential fluorescence, at 10 µM; active compounds read high;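 for activation: 0% = buffer only wells and 100% = acetylcholine maximal-effect wells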
[12] = target: Short transient receptor potential channel 6 (Mus musculus) (UniProt Q61143); assay: TRPC6 potentiation by TRPC4 potentiator hits, confirmation, selectivity assay for TRPC4 potentiator project, HEK293 cells, membrane potential dye, duplicate (AID 434952;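 active = compound raising the membrane signal above positive-control mean plus 3 SD in both repeats, and a primary screen hit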); details: HEK293 TRPC6, membrane potential dye fluorescence, at 10 µM, maximal acetylcholine added after compound; active compounds read high
[13] = target: Short transient receptor potential channel 4 (Mus musculus) (UniProt Q9QUQ5); assay: calcium flux activators in TRPC4/5HT1a cells, counter-screen for TRPC4 activator project, cell-based, second counter screen, HEK293 TRPC4/5HT1a, Fluo-4 (AID 434977;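 active = calcium signal rise above buffer-control mean plus 5 SD in both duplicates, and also a hit in the primary screen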;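 for activation: plate controls were assay buffer for no effect and maximal serotonin response for full effect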); details: Fluo-4 calcium flux, at 10 µM; active compounds read high
[14] = calcium flux inhibitors in TRPC4/5HT1a cells, confirmation, counter-screen for TRPC4 inhibitor project, cell-based, second counter screen, HEK293 TRPC4/5HT1a, Fluo-4 (AID 434978;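 active = primary screen active whose calcium signal fell more than 3 SD beyond the full-serotonin control mean in both duplicate plates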;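 note: serotonin given first at submaximal then at maximal dose after compound preincubation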); details: Fluo-4 calcium flux, at 10 µM, serotonin added to trigger calcium flux; active compounds read high
[15] = tested on: TRPC4 (mouse), co-expressed with 5HT1a in HEK293; assay: calcium flux potentiators in TRPC4/5HT1a cells, confirmation, counter-screen for TRPC4 potentiator project, cell-based, second counter screen, HEK293 TRPC4/5HT1a, Fluo-4 (AID 434979;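 active = signal rise over 3 SD above mean of control wells given weak agonist, in both repeats and first screen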); details: Fluo-4 calcium flux, at 10 µM, serotonin added at its EC20 dose; active compounds read high
[16] = calcium flux activation in mu-opioid HEK293 cells, confirmation, counter-screen for TRPC4 activator project, cell-based, HEK293 mu-opioid receptor line (AID 449723;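 active = hit in primary screen, with calcium signal over 5 SD above buffer well mean in both duplicates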;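 note: counter screen cells carry the mu-opioid receptor alone and lack TRPC4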); details: Fluo-4 calcium fluorescence, at 10 µM; active compounds read high
[17] = calcium flux enhancement in mu-opioid HEK293 cells, confirmation, counter-screen for TRPC4 allosteric potentiator project, cell-based, HEK293 mu-opioid receptor line (AID 449724;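 active = calcium signal rise more than 3 SD above the low-dose agonist control mean, in both duplicate plates and the primary screen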); details: Fluo-4 calcium flux, at 10 µM, compound added before EC20 DAMGO stimulus; active compounds read high

COc1cccc(OCCOCCNCCO)c1
inactive: outcome [1] | outcome [2] | outcome [3] | outcome [4] | outcome [5] | outcome [6] | outcome [7] | outcome [8] | outcome [9] | outcome [10] | outcome [12] | outcome [13] | outcome [14] | outcome [15] | outcome [16] | outcome [17]
active: activation [11] 33.5%

CCOC(=O)c1c(C)n(C)c2ccc(OCC(O)CNCCc3ccccc3)cc12 (stereo not given)
inactive: outcome [1] | outcome [2] | outcome [3] | outcome [4] | outcome [5] | outcome [6] | outcome [7] | outcome [8] | outcome [9] | outcome [10] | outcome [11] | outcome [12] | outcome [13] | outcome [14] | outcome [15] | outcome [16] | outcome [17]

Cc1ccc(SC(CC(=O)c2ccc(C(C)(C)C)cc2)C(=O)O)cc1 (stereo not given)
inactive: outcome [1] | outcome [2] | outcome [3] | outcome [4] | outcome [5] | outcome [6] | outcome [7] | outcome [8] | outcome [9] | outcome [10] | outcome [11] | outcome [12] | outcome [13] | outcome [14] | outcome [15] | outcome [16] | outcome [17]

Cc1ccc(-c2cn(-c3ccccc3)c(SCC(N)=O)n2)cc1C
active: potentiation [3] 29% | potentiation [15] 25.4% | activation [17] 741%
inactive: outcome [1] | outcome [2] | outcome [4] | outcome [5] | outcome [6] | outcome [7] | outcome [8] | outcome [9] | outcome [10] | outcome [11] | outcome [12] | outcome [13] | outcome [14] | outcome [16]

CCOC(=O)c1cc(=O)n(Cc2ccccc2C)c2ccccc12
active: potentiation [4] 74% | potentiation [15] 48.4%
inactive: outcome [1] | outcome [2] | outcome [3] | outcome [5] | outcome [6] | outcome [7] | outcome [8] | outcome [9] | outcome [10] | outcome [11] | outcome [12] | outcome [13] | outcome [14] | outcome [16] | outcome [17]

CCCn1c(=O)c2sccc2n2c(CCCC(=O)NC3CCN(Cc4ccccc4)CC3)nnc12
inactive: outcome [1] | outcome [2] | outcome [3] | outcome [5] | outcome [6] | outcome [7] | outcome [8] | outcome [9] | outcome [10] | outcome [11] | outcome [12] | outcome [13] | outcome [14] | outcome [16] | outcome [17]
active: potentiation [4] 7% | potentiation [15] 7.99%

COc1cc2cc(C)c(SCC(=O)N3CCN(C(=O)c4ccco4)CC3)nc2cc1OC
inactive: outcome [1] | outcome [2] | outcome [3] | outcome [4] | outcome [5] | outcome [6] | outcome [7] | outcome [8] | outcome [9] | outcome [10] | outcome [11] | outcome [12] | outcome [13] | outcome [14] | outcome [15] | outcome [16] | outcome [17]

CSCC[C@H](NC(=O)N1CCn2c1nc1ccccc12)C(=O)NCc1ccc(C)cc1
inactive: outcome [1] | outcome [2] | outcome [3] | outcome [5] | outcome [6] | outcome [7] | outcome [8] | outcome [9] | outcome [10] | outcome [11] | outcome [12] | outcome [13] | outcome [14] | outcome [16] | outcome [17]
active: potentiation [4] 30% | potentiation [15] 6.18%

CCN(CC)CCNc1ccc(Cl)cc1[N+](=O)[O-]
active: potentiation [3] 31% | potentiation [15] 17.9%
inactive: outcome [1] | outcome [2] | outcome [4] | outcome [5] | outcome [6] | outcome [7] | outcome [8] | outcome [9] | outcome [10] | outcome [11] | outcome [12] | outcome [13] | outcome [14] | outcome [16] | outcome [17]

CCCN(CCC)CCCNC(=O)c1cc2c(=O)n(C)c3ccccc3c2n1C
active: potentiation [3] 23% | activation [13] 6.09% | potentiation [15] 23.1%
inactive: outcome [1] | outcome [2] | outcome [4] | outcome [5] | outcome [6] | outcome [7] | outcome [8] | outcome [9] | outcome [10] | outcome [11] | outcome [12] | outcome [14] | outcome [16] | outcome [17]

O=C(CNc1ccc(Br)cc1)c1ccc(O)cc1
inactive: outcome [1] | outcome [2] | outcome [3] | outcome [4] | outcome [6] | outcome [7] | outcome [8] | outcome [9] | outcome [11] | outcome [12] | outcome [13] | outcome [14] | outcome [15] | outcome [16] | outcome [17]
active: inhibition [5] 82% | inhibition [10] 60.5%

O=C(c1ccccc1)c1coc2ccc(O)c(CN3CCOCC3)c12
inactive: outcome [1] | outcome [2] | outcome [3] | outcome [4] | outcome [5] | outcome [6] | outcome [7] | outcome [8] | outcome [9] | outcome [10] | outcome [11] | outcome [12] | outcome [13] | outcome [14] | outcome [15] | outcome [16] | outcome [17]

Cc1cc(C(C)(C)C)cc(S(=O)(=O)Nc2cccc(C(=O)O)c2)c1C
active: potentiation [4] 9% | potentiation [15] 19%
inactive: outcome [1] | outcome [2] | outcome [3] | outcome [5] | outcome [6] | outcome [7] | outcome [8] | outcome [9] | outcome [10] | outcome [11] | outcome [12] | outcome [13] | outcome [14] | outcome [16] | outcome [17]

COc1cc(/C=C/C(=O)OCC(=O)Nc2c(C)n(C)n(-c3ccccc3)c2=O)ccc1OCC#N
inactive: outcome [1] | outcome [2] | outcome [3] | outcome [4] | outcome [5] | outcome [6] | outcome [7] | outcome [8] | outcome [9] | outcome [10] | outcome [12] | outcome [13] | outcome [14] | outcome [15] | outcome [16] | outcome [17]
active: activation [11] 39.5%

CCSc1nnc([C@H](Cc2c[nH]c3ccccc23)NC(=O)OC(C)(C)C)o1
inactive: outcome [1] | outcome [2] | outcome [3] | outcome [4] | outcome [5] | outcome [6] | outcome [7] | outcome [8] | outcome [9] | outcome [10] | outcome [11] | outcome [12] | outcome [13] | outcome [14] | outcome [16] | outcome [17]
active: potentiation [15] 13.1%
